# Reference: the supplement of paper PMC12282887
# ± gives the standard deviation of the averaged measurements.
# Assays:
# Assay in all cases: promoter activity interaction Z-score (Lux/OD deviation from empty-vector control); higher = stronger promoter induction by the compound
# [1] = test system: E. coli BW25113 acrABp lux reporter
# How it was run: (§1)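 E. coli BW25113, as wild type or one of three single-gene deletion strains, carried low-copy luxCDABE promoter reporters and grew in 40 µl LB Lennox in 384-well plates at 37°C, with OD600 and luminescence read every 30 min for 12 h. Each compound was run at four 1:2 dilutions in biological duplicates, integration spanned 0–8 h for wild type and 1–9 h for deletion strains, and wells under 10% of the median growth value were dropped. The score is the Z-transformed residual of growth-normalised luminescence fitted against a control.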
# [2] = test system: E. coli BW25113 micFp lux reporter
# How it was run: as §1
# [3] = test system: E. coli BW25113 ompFp lux reporter
# How it was run: as §1
# [4] = test system: E. coli BW25113 robp lux reporter
# How it was run: as §1
# [5] = test system: E. coli BW25113 soxSp lux reporter
# How it was run: as §1
# [6] = test system: E. coli BW25113 tolCp lux reporter
# How it was run: as §1
# [7] = 22.5 µg/ml, genetic background: wild type
# [8] = 22.5 µg/ml, genetic background: ΔmarA
# [9] = 22.5 µg/ml, genetic background: Δrob
# [10] = 22.5 µg/ml, genetic background: ΔsoxS
# [11] = 45 µg/ml, genetic background: wild type
# [12] = 45 µg/ml, genetic background: ΔmarA
# [13] = 45 µg/ml, genetic background: Δrob
# [14] = 45 µg/ml, genetic background: ΔsoxS
# [15] = 90.1 µg/ml, genetic background: wild type
# [16] = 90.1 µg/ml, genetic background: ΔmarA
# [17] = 90.1 µg/ml, genetic background: Δrob
# [18] = 90.1 µg/ml, genetic background: ΔsoxS
# [19] = 180.2 µg/ml, genetic background: wild type
# [20] = 180.2 µg/ml, genetic background: ΔmarA
# [21] = 180.2 µg/ml, genetic background: Δrob
# [22] = 180.2 µg/ml, genetic background: ΔsoxS
structure (smiles),measurement,setting,value
CC(=O)Oc1ccccc1C(=O)O [Acetylsalicylic acid],promoter activity interaction Z-score,[1]; [7],-0.0985 ± 0.4
same,promoter activity interaction Z-score,[1]; [8],-0.517 ± 0.098
same,promoter activity interaction Z-score,[1]; [9],-0.0077 ± 0.088
same,promoter activity interaction Z-score,[1]; [10],-0.0154 ± 0.64
same,promoter activity interaction Z-score,[1]; [11],-0.074 ± 0.32
same,promoter activity interaction Z-score,[1]; [12],0.0467 ± 0.55
same,promoter activity interaction Z-score,[1]; [13],0.166 ± 0.1
same,promoter activity interaction Z-score,[1]; [14],0.231 ± 0.27
same,promoter activity interaction Z-score,[1]; [15],-0.285 ± 0.52
same,promoter activity interaction Z-score,[1]; [16],-0.333 ± 1.1
same,promoter activity interaction Z-score,[1]; [17],-0.137 ± 0.07
same,promoter activity interaction Z-score,[1]; [18],0.467 ± 0.76
same,promoter activity interaction Z-score,[1]; [19],0.092 ± 0.075
same,promoter activity interaction Z-score,[1]; [20],-0.505 ± 0.22
same,promoter activity interaction Z-score,[1]; [21],0.377 ± 0.044
same,promoter activity interaction Z-score,[1]; [22],1.71 ± 1.2
same,promoter activity interaction Z-score,[2]; [7],0.2 ± 0.11
same,promoter activity interaction Z-score,[2]; [8],0.0379 ± 0.26
same,promoter activity interaction Z-score,[2]; [9],0.404 ± 0.28
same,promoter activity interaction Z-score,[2]; [10],0.0828 ± 0.038
same,promoter activity interaction Z-score,[2]; [11],0.294 ± 0.19
same,promoter activity interaction Z-score,[2]; [12],0.0785 ± 0.071
same,promoter activity interaction Z-score,[2]; [13],0.518 ± 0.31
same,promoter activity interaction Z-score,[2]; [14],0.285 ± 0.12
same,promoter activity interaction Z-score,[2]; [15],0.237 ± 0.08
same,promoter activity interaction Z-score,[2]; [16],0.0592 ± 0.067
same,promoter activity interaction Z-score,[2]; [17],1.19 ± 0.68
same,promoter activity interaction Z-score,[2]; [18],0.855 ± 0.27
same,promoter activity interaction Z-score,[2]; [19],1.38 ± 0.096
same,promoter activity interaction Z-score,[2]; [20],0.189 ± 0.12
same,promoter activity interaction Z-score,[2]; [21],2.72 ± 0.048
same,promoter activity interaction Z-score,[2]; [22],2.65 ± 0.019
same,promoter activity interaction Z-score,[3]; [7],0.15 ± 0.52
same,promoter activity interaction Z-score,[3]; [8],-0.0334 ± 0.0097
same,promoter activity interaction Z-score,[3]; [9],-0.332 ± 0.11
same,promoter activity interaction Z-score,[3]; [10],-0.533 ± 0.19
same,promoter activity interaction Z-score,[3]; [11],0.0711 ± 0.62
same,promoter activity interaction Z-score,[3]; [12],-0.0561 ± 0.37
same,promoter activity interaction Z-score,[3]; [13],-0.229 ± 0.49
same,promoter activity interaction Z-score,[3]; [14],-0.162 ± 0.16
same,promoter activity interaction Z-score,[3]; [15],-0.597 ± 0.69
same,promoter activity interaction Z-score,[3]; [16],-0.411 ± 0.14
same,promoter activity interaction Z-score,[3]; [17],-0.956 ± 0.38
same,promoter activity interaction Z-score,[3]; [18],0.0662 ± 0.72
same,promoter activity interaction Z-score,[3]; [19],-0.594 ± 0.36
same,promoter activity interaction Z-score,[3]; [20],-0.771 ± 0.14
same,promoter activity interaction Z-score,[3]; [21],-0.628 ± 0.52
same,promoter activity interaction Z-score,[3]; [22],-0.165 ± 0.36
same,promoter activity interaction Z-score,[4]; [7],0.17 ± 0.36
same,promoter activity interaction Z-score,[4]; [8],-0.635 ± 0.24
same,promoter activity interaction Z-score,[4]; [9],0.299 ± 0.26
same,promoter activity interaction Z-score,[4]; [10],-0.394 ± 1.1
same,promoter activity interaction Z-score,[4]; [11],0.406 ± 0.86
same,promoter activity interaction Z-score,[4]; [12],0.328 ± 0.074
same,promoter activity interaction Z-score,[4]; [13],0.109 ± 1.1
same,promoter activity interaction Z-score,[4]; [14],0.454 ± 0.65
same,promoter activity interaction Z-score,[4]; [15],-0.235 ± 0.3
same,promoter activity interaction Z-score,[4]; [16],0.332 ± 0.19
same,promoter activity interaction Z-score,[4]; [17],-0.142 ± 0.65
same,promoter activity interaction Z-score,[4]; [18],0.2 ± 0.77
same,promoter activity interaction Z-score,[4]; [19],-0.797 ± 0.23
same,promoter activity interaction Z-score,[4]; [20],-0.595 ± 0.25
same,promoter activity interaction Z-score,[4]; [21],-0.635 ± 0.52
same,promoter activity interaction Z-score,[4]; [22],-0.507 ± 0.57
same,promoter activity interaction Z-score,[5]; [7],0.245 ± 0.03
same,promoter activity interaction Z-score,[5]; [8],0.396 ± 0.012
same,promoter activity interaction Z-score,[5]; [9],0.336 ± 0.03
same,promoter activity interaction Z-score,[5]; [10],0.386 ± 0.52
same,promoter activity interaction Z-score,[5]; [11],0.214 ± 0.2
same,promoter activity interaction Z-score,[5]; [12],0.405 ± 0.076
same,promoter activity interaction Z-score,[5]; [13],0.388 ± 0.19
same,promoter activity interaction Z-score,[5]; [14],0.494 ± 0.84
same,promoter activity interaction Z-score,[5]; [15],0.119 ± 0.042
same,promoter activity interaction Z-score,[5]; [16],0.218 ± 0.23
same,promoter activity interaction Z-score,[5]; [17],0.406 ± 0.2
same,promoter activity interaction Z-score,[5]; [18],0.157 ± 0.64
same,promoter activity interaction Z-score,[5]; [19],0.054 ± 0.12
same,promoter activity interaction Z-score,[5]; [20],0.327 ± 0.073
same,promoter activity interaction Z-score,[5]; [21],0.525 ± 0.097
same,promoter activity interaction Z-score,[5]; [22],0.502 ± 1.1
same,promoter activity interaction Z-score,[6]; [7],0.458 ± 0.6
same,promoter activity interaction Z-score,[6]; [8],-1.26 ± 1.6
same,promoter activity interaction Z-score,[6]; [9],-0.642 ± 0.11
same,promoter activity interaction Z-score,[6]; [10],0.238 ± 0.11
same,promoter activity interaction Z-score,[6]; [11],0.0937 ± 0.17
same,promoter activity interaction Z-score,[6]; [12],0.783 ± 0.48
same,promoter activity interaction Z-score,[6]; [13],0.602 ± 0.1
same,promoter activity interaction Z-score,[6]; [14],0.898 ± 0.65
same,promoter activity interaction Z-score,[6]; [15],0.202 ± 0.78
same,promoter activity interaction Z-score,[6]; [16],1.21 ± 0.39
same,promoter activity interaction Z-score,[6]; [17],1.08 ± 0.51
same,promoter activity interaction Z-score,[6]; [18],1.29 ± 0.033
same,promoter activity interaction Z-score,[6]; [19],-0.456 ± 0.15
same,promoter activity interaction Z-score,[6]; [20],-0.659 ± 0.06
same,promoter activity interaction Z-score,[6]; [21],1.91 ± 0.78
same,promoter activity interaction Z-score,[6]; [22],2.01 ± 0.4
